Compounds with a hit are over-represented: about 13% of the library has one in this group of screens.
Pf growth 96h: inhibits malaria parasite growth, 96 h; Potency, µM (series often up to 28.7 µM), usual class: inhibitors; AID 504834; 320,000 compounds, 6.9% hits; P. falciparum luciferase reporter growth, 96 h
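Compounds incubated with erythrocytes infected by luciferase-expressing P. falciparum (2% hematocrit, 0.05% parasitemia final) for 96 hours, 37 C in 5% CO2. Growth inhibition scored as decreased luciferase luminescence.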
Pf growth 48h: P. falciparum growth inhibition at 48 hours (one generation); P. falciparum luciferase growth in erythrocytes, 48 h; Potency, µM (series often up to 28.7 µM), usual class: inhibitors; 310,000 compounds, 5.9% hits
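Firefly luciferase activity from engineered P. falciparum reports growth; inhibitors lower the luminescent signal. Cultures contained 2% hematocrit erythrocytes at 0.1% final parasitemia.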
HCV inhibitor: blocks hepatitis C virus; Huh7.5.1 HCVcc-Cre infection, luciferase reporter, 44 h; Potency, µM (top dose mostly 41.8 µM), hits mostly inhibitors; 340,000 compounds, 3.4% hits; AID 651820
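Infectious HCV cell culture screen: compound-treated cells (1,000/well, pre-plated 4 h) are infected with HCVcc-Cre at roughly 0.5 moi and grown 44 h. Infection is quantified by luciferase signal after 15 min substrate incubation at room temperature.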
HCMV inh: blocks human cytomegalovirus replication. activity change, negative = inhibition, % at 57.5 µM. 410,000 compounds, 4.5% hits. AID 1259415. HFF cells, HCMV-luciferase reporter, 72 h; active compounds read low; in the data active = activity change below about -60%; inconclusive = no clear call, values can overlap the other calls; inactive = above about -39%
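Human foreskin fibroblasts infected with luciferase-reporter HCMV at MOI 1 PFU/cell, compounds at two doses. Luciferase measured 72 h post infection; normalized to buffer-only basal and Salinomycin (10uM) controls.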
Numbers stand for hits; [ ] = remark or other dose. Unless noted, calls follow the shape of the dose curve; as a rule, active = well fitted inhibition curve with a large enough effect; inconclusive = small, poorly fitted or top-dose-only effect, or another doubt; inactive = no such curve, though single readings can be large or run the other way.

`CC(C)c1ccc(N2C(=O)CS(=O)(=O)C23C(=O)N(Cc2cccc(F)c2)c2ccccc23)cc1` (configuration not stated) gave HCMV inh inactive.
CC(=O)Nc1ccc(S(=O)(=O)NCC2CCCO2)cc1 (configuration not stated) was read as HCV inhibitor inactive and HCMV inh inactive.
For CC1CCN(S(=O)(=O)c2ccc3[nH]cc(C(=O)NCc4ccc(F)cc4)c(=O)c3c2)CC1 the results were HCMV inh inactive.
Screening CC1CCN(c2nc3ccc(C(=O)O)cc3s2)CC1 returned Pf growth 96h inactive, Pf growth 48h 1.2µM, HCV inhibitor inactive and HCMV inh -78.
For COCc1nc2ccccc2n1CCOc1cccc(C)c1 the results were HCMV inh inactive.
Screening CCCCCCCn1c(=N)n(CC(=O)c2ccco2)c2ccccc21 returned Pf growth 96h 11.7µM, HCV inhibitor inconclusive and HCMV inh inactive.
Screening COc1ccc(-c2ccoc2)cc1[C@H]1[C@H]2C=CC[C@@H](C)[C@@H]2C(=O)N1Cc1ccccc1 returned Pf growth 96h inconclusive, Pf growth 48h 10µM, HCV inhibitor inactive[8.37 µM] and HCMV inh inconclusive.
Clc1cccc(-c2cccc3nccn23)c1Cl was read as HCMV inh -79.
Screening CCN1C(=O)N(c2cccc3ccccc23)C(C)=CC1(C)C returned Pf growth 96h inconclusive, Pf growth 48h inactive, HCV inhibitor inactive and HCMV inh inactive.
Screening O=C(c1ccccc1)N1CCN(c2ccc(Cl)cc2)CC1 returned Pf growth 96h 14.7µM, Pf growth 48h inconclusive, HCV inhibitor inactive and HCMV inh inconclusive.
For O=S(=O)(Cc1ccc(Cl)cc1)Nc1ccc(Cl)cn1 the results were Pf growth 96h inactive, Pf growth 48h inactive, HCV inhibitor inactive and HCMV inh -100.5.
For CN1C[C@@H]2[C@@H]3C(=O)N(Cc4ccccc4)C(=O)[C@@H]3[C@](Cc3ccccc3)(C1=O)N2C(=O)c1ccc(C(C)(C)C)cc1 the results were HCV inhibitor inconclusive and HCMV inh -98.
`Cc1nn(-c2ccccc2)c(C)c1/C=N\N1CCN(c2ccc(Cl)cc2)CC1` gave Pf growth 96h inconclusive, Pf growth 48h 13µM, HCV inhibitor inactive and HCMV inh inconclusive.
Cc1ccc(S(=O)(=O)N2CC3(O)CN(C(=O)OC(C)C)N(C(=O)OC(C)C)CC3(OC(=O)NCc3ccccc3)C2)cc1 (configuration not stated) was read as HCMV inh inactive.
`Cc1ccc(-n2nc(C(=O)Nc3cccc(C#N)c3)c3c4ccccc4n(C)c3c2=O)cc1` gave HCMV inh inactive.
`Cc1cccc(NC(=O)CSC2=Nc3ccccc3C3=NC(CCC(=O)NCc4ccc(F)cc4)C(=O)N23)c1` (configuration not stated) gave HCMV inh inactive.
Screening Cc1ccc(NC(=O)CN2C(=O)CCc3ccccc32)cc1C returned HCMV inh inactive.
`CCc1cccc(NC(=O)Cn2c(=O)n(CCc3ccc(OC)c(OC)c3)c(=O)c3ccccc32)c1` gave HCMV inh inactive.
`C[C@H](O)[C@@H]1CN2CCc3c([nH]c4ccc(-c5ccc6c(c5)OCO6)cc34)[C@@H]2C[C@@H]1N(C)C(=O)Nc1ccc(F)cc1` gave HCMV inh -102.
`CN(Cc1ccccc1)c1nc(N)nc(Cl)c1C=O` gave Pf growth 96h inconclusive, Pf growth 48h inconclusive, HCV inhibitor 4µM and HCMV inh inactive.
For COCCN1CCN(C(=O)C2CCC(=O)N(Cc3ccccc3OC)C2)CC1 (configuration not stated) the results were Pf growth 96h inconclusive, Pf growth 48h inactive, HCV inhibitor inactive and HCMV inh inactive.
`COc1ccc(C)cc1S(=O)(=O)N1CC(C)OC(C)C1` (configuration not stated) gave Pf growth 96h 11.7µM, Pf growth 48h inactive, HCV inhibitor inactive and HCMV inh inactive.
For CCCCCn1c(SCC#N)nc2cc(C(=O)NCC3CCCO3)ccc2c1=O (configuration not stated) the results were Pf growth 96h 4.7µM, Pf growth 48h inactive, HCV inhibitor inconclusive and HCMV inh inactive.
CC(=O)Nc1ccccc1OCc1cc(=O)n2c3c(sc2n1)CCCC3 was read as HCMV inh inactive.
`C=C(C)Cn1c(CCn2c3ccccc3c3ccccc32)n[nH]c1=S` gave Pf growth 96h 7.4µM, Pf growth 48h inactive, HCV inhibitor inactive and HCMV inh inactive.
`COc1ccccc1CN1CC(C(=O)N2CCCCCCC2)CCC1=O` (configuration not stated) gave Pf growth 96h inactive, Pf growth 48h inactive, HCV inhibitor inactive and HCMV inh inactive.
`CCOC(=O)c1c(C)n(-c2ccc(C)cc2)c2ccc(O)c(CN(C)C)c12` gave Pf growth 96h inactive, Pf growth 48h 10µM, HCV inhibitor inactive and HCMV inh -88.
`CC1=NC(=O)C(N=Nc2ccccc2C(=O)O)N1c1ccccc1` (configuration not stated) gave Pf growth 96h 4.7µM, Pf growth 48h inactive, HCV inhibitor inactive and HCMV inh inactive.
`COC(=O)c1ccccc1NC(=O)C1CC(c2ccc(F)cc2)=NO1` (configuration not stated) gave Pf growth 96h 10µM, Pf growth 48h inactive, HCV inhibitor inconclusive and HCMV inh inactive.
`CCOC(=O)CNc1ncnc2c1nnn2C` gave HCMV inh inactive.
Screening Cc1cccc(N(Cc2ccccc2)C(=O)c2ccc(C)c(S(=O)(=O)N3CCOCC3)c2)c1 returned Pf growth 96h inconclusive, Pf growth 48h 7.4µM, HCV inhibitor inconclusive and HCMV inh inconclusive.
For O=C(C1CCCN(c2ncnc3c2nc2n3CCCCC2)C1)N1CCN(c2ccc(F)cc2)CC1 (configuration not stated) the results were Pf growth 96h inconclusive, Pf growth 48h 9.3µM, HCV inhibitor 11µM and HCMV inh inactive.
COc1ccc(N(CC(=O)Nc2ccc3c(c2)OCCO3)S(=O)(=O)c2cccc(C)c2)cc1 was read as Pf growth 96h inactive, Pf growth 48h inconclusive, HCV inhibitor inconclusive and HCMV inh -77.
Screening CCOC(=O)/C=C1\CN(CCC(C)C)S(=O)(=O)c2ccccc21 returned Pf growth 96h 14.7µM, Pf growth 48h inconclusive, HCV inhibitor inactive and HCMV inh inactive.
Screening O=C(/C=C\c1ccco1)Nc1ccc(N2CCN(C(=O)c3ccccc3)CC2)cc1 returned Pf growth 96h 5.9µM, Pf growth 48h inconclusive, HCV inhibitor inactive and HCMV inh inconclusive.
COc1cc(-c2noc(-c3cc(C)[nH]n3)n2)cc(OC)c1OC was read as HCMV inh inactive.
Screening Cc1ccc(Cl)cc1N1CCN(C(=O)CCNS(=O)(=O)c2ccc3c(c2)CCN3C(=O)C2CC2)CC1 returned HCMV inh inactive.
CCn1c(C)csc1=NC(=O)c1ccccc1O was read as Pf growth 96h 1.7µM, Pf growth 48h inactive, HCV inhibitor inactive and HCMV inh inactive.
Cc1csc2nc(O)c(C(=O)NC3CCCCC3)c(=O)n12 was read as Pf growth 96h 5.86µM, Pf growth 48h 11.7µM, HCV inhibitor inactive and HCMV inh inactive.
For C=CCn1cc(C(=O)NCCOC)c(=O)c2cc(S(=O)(=O)N3CCCCCC3)ccc21 the results were Pf growth 96h inconclusive, Pf growth 48h inconclusive, HCV inhibitor inactive and HCMV inh inactive.
